Source: article PMC7862700, “An all-to-all approach to the identification of sequence-specific readers for epigenetic DNA modifications on cytosine”

Assays:
Assay in all cases: DAPPL (digital affinity profiling via proximity ligation, sequencing); 10 mM Tris-HCl pH 7.5, 50 mM NaCl, 1 mM DTT, 4% glycerol, room temperature, 30 min; GST-TFs on glutathione beads, 16-mer random dsDNA library, 0.1% formaldehyde crosslink after washing; high values mean tight binding
HSF1 = HSF1 (Homo sapiens, UniProt Q00613 1-529); settings: protein: recombinant; tags: N-terminal GST; chain copies: 3; dsDNA, one strand shown
Chain of HSF1 (Q00613 whole entry, the tested form may be a part): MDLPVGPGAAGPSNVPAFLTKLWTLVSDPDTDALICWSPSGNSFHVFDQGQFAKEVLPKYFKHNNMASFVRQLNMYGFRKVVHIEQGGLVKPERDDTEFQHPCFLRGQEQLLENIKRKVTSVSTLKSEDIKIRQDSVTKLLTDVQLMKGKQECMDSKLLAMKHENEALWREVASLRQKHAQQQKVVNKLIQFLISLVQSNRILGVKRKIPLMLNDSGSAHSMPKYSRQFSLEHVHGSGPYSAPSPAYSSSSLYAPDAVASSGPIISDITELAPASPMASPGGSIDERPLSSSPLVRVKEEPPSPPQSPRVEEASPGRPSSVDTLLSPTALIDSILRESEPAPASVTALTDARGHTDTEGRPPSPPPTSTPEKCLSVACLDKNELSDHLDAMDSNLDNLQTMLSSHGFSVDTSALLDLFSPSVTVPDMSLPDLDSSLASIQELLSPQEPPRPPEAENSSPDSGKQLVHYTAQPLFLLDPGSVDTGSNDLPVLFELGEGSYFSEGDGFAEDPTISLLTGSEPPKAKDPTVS
In short: (§1)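 Human transcription factors carrying a GST fusion were produced in yeast, bound to glutathione beads, tagged with DNA barcodes and pooled together with a tag-only sample. Each pool was held with 200 nmole of a random double-stranded 16-mer DNA library in Tris/NaCl/DTT/glycerol buffer for 30 min at room temperature, then washed, crosslinked in 0.1% formaldehyde, proximity-ligated with BsaI/T4 ligase (1 h, 37 °C), PCR-amplified and sequenced on an Illumina NextSeq500. Binding signal is the read frequency of each hexamer for a given factor divided by its frequency in the tag-only sample.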

FLI1 = biological target: T1, FLI1 (Homo sapiens, UniProt Q01543 1-452); settings: protein: recombinant; tags: N-terminal GST; dsDNA, one strand shown
T1 sequence: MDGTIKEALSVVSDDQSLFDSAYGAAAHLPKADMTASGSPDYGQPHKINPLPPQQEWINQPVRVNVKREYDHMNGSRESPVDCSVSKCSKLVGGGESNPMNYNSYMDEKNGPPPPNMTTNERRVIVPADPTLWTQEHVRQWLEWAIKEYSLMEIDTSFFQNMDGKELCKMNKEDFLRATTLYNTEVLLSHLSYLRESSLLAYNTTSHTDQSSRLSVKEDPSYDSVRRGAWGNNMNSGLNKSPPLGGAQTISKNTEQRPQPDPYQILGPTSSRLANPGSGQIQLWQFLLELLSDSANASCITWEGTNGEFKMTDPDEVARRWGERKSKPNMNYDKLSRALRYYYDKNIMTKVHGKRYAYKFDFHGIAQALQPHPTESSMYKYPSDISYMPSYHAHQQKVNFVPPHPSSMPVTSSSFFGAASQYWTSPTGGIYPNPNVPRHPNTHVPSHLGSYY
In short: as §1

ELK1 = biological target: T2, ELK1 (Homo sapiens, UniProt P19419 1-428); settings: protein: recombinant; tags: N-terminal GST; dsDNA, one strand shown
T2 sequence: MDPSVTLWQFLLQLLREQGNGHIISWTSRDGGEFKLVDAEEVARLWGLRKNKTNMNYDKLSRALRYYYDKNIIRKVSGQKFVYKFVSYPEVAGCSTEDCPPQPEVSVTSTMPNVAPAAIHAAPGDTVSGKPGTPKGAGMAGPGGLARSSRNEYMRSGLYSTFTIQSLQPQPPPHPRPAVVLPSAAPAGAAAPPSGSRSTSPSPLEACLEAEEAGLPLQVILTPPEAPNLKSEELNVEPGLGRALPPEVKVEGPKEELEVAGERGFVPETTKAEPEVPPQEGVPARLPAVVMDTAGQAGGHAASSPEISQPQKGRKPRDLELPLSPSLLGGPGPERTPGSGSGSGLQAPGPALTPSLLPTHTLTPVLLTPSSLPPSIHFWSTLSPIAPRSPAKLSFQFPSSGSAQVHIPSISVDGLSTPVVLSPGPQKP
In short: as §1

GABPA = biological target: T3, GABPA (Homo sapiens, UniProt Q06546 1-454); settings: protein: recombinant; tags: N-terminal GST; dsDNA, one strand shown
T3 sequence: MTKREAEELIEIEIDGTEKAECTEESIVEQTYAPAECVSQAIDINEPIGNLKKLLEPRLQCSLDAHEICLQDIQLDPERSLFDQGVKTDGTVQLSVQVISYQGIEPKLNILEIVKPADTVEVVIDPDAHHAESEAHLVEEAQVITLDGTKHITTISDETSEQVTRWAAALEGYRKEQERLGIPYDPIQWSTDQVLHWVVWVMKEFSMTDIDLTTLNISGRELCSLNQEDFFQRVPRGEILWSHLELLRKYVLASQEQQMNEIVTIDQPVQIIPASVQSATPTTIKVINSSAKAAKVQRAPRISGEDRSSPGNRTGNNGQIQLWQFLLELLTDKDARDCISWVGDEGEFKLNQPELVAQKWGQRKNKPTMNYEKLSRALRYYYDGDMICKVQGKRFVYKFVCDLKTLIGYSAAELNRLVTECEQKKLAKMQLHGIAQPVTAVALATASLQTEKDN
In short: as §1

ERG = biological target: T4, ERG (Homo sapiens, UniProt P11308 1-479); settings: protein: recombinant; tags: N-terminal GST; dsDNA, one strand shown
T4 sequence: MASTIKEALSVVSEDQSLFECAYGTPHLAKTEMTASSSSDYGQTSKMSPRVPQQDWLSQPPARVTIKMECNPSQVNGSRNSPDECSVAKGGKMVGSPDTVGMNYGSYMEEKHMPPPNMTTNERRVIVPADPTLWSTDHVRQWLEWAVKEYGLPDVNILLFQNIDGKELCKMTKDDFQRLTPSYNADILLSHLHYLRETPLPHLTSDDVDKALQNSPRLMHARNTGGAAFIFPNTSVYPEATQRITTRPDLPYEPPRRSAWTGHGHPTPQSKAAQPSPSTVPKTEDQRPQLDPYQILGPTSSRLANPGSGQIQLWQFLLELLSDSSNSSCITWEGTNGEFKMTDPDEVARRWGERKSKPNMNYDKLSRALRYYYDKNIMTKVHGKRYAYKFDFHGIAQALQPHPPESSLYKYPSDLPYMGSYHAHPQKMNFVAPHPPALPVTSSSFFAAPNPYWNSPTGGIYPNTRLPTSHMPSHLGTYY
In short: as §1

ELK3 = biological target: T5, ELK3 (Homo sapiens, UniProt P41970 1-407); settings: protein: recombinant; tags: N-terminal GST; dsDNA, one strand shown
T5 sequence: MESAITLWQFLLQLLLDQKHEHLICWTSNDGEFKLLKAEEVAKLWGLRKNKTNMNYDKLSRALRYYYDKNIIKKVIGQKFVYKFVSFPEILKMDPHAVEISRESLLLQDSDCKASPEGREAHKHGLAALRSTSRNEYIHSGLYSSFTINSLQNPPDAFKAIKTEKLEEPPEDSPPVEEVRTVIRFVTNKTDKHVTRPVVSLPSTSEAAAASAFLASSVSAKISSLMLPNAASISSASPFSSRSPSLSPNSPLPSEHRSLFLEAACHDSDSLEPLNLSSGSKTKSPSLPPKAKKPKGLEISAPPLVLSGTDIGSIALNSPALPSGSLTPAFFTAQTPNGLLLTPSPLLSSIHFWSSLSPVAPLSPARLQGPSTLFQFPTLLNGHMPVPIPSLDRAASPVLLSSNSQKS
In short: as §1

FEV = biological target: T6, FEV (Homo sapiens, UniProt Q99581 1-238); settings: protein: recombinant; tags: N-terminal GST; dsDNA, one strand shown
T6 sequence: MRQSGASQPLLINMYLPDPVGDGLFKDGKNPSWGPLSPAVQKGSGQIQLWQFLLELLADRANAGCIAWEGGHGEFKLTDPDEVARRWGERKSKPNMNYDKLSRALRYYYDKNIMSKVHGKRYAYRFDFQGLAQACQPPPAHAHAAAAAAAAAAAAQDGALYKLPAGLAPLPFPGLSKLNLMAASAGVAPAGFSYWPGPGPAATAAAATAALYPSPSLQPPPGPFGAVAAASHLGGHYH
In short: as §1

ETV3L = biological target: T7, ETV3L (Homo sapiens, UniProt Q6ZN32 1-361); settings: protein: recombinant; tags: N-terminal GST; dsDNA, one strand shown
T7 sequence: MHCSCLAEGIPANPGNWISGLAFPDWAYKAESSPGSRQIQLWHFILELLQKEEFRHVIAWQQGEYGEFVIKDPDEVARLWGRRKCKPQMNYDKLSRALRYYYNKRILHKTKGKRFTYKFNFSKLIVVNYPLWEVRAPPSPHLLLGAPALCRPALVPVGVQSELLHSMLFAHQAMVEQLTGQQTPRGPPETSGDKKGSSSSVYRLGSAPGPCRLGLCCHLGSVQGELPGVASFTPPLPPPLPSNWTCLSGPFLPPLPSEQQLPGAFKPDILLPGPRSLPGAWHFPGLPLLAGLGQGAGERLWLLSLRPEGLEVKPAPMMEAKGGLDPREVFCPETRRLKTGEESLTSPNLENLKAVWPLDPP
In short: as §1

ETS2 = biological target: T8, ETS2 (Homo sapiens, UniProt P15036 1-469); settings: protein: recombinant; tags: N-terminal GST; dsDNA, one strand shown
T8 sequence: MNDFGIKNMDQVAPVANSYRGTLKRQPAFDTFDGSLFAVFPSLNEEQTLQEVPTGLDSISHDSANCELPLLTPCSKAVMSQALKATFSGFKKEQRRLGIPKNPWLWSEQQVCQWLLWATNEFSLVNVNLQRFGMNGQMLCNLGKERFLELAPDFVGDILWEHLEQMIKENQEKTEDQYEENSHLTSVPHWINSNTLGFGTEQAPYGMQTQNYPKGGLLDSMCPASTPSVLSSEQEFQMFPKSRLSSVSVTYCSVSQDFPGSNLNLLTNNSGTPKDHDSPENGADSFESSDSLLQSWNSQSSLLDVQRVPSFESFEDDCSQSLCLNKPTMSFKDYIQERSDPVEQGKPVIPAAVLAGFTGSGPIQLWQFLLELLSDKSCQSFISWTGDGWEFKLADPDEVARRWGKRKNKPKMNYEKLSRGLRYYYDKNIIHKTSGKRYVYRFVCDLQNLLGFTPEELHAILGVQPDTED
In short: as §1

SPDEF = biological target: T9, SPDEF (Homo sapiens, UniProt O95238 1-335); settings: protein: recombinant; tags: N-terminal GST; dsDNA, one strand shown
T9 sequence: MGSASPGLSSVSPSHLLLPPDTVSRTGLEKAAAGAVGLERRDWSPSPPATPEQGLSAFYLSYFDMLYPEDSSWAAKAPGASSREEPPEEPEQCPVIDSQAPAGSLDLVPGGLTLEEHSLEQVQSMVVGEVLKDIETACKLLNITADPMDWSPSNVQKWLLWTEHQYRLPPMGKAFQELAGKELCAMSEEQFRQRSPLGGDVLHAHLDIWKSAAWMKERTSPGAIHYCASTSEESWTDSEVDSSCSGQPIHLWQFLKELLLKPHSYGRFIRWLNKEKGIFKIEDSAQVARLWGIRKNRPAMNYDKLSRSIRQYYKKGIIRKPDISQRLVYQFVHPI
In short: as §1

ETV7 = biological target: T10, ETV7 (Homo sapiens, UniProt Q9Y603 1-341); settings: protein: recombinant; tags: N-terminal GST; dsDNA, one strand shown
T10 sequence: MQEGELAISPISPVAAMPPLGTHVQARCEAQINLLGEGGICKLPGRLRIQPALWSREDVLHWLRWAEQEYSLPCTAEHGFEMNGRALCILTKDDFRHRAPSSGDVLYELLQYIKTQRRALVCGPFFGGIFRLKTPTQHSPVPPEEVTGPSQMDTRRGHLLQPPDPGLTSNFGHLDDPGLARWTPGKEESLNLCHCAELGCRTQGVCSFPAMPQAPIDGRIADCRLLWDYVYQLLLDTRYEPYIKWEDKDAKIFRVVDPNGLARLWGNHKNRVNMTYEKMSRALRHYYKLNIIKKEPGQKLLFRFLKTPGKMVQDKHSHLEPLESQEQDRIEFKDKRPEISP
In short: as §1

ETV3 = biological target: T11, ETV3 (Homo sapiens, UniProt P41162-2 1-143); settings: protein: recombinant; tags: N-terminal GST; dsDNA, one strand shown
T11 sequence: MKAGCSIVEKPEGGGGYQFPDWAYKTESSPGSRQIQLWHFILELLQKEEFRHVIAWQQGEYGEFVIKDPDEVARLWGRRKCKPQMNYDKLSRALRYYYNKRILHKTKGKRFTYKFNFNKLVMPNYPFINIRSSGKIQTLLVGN
In short: as §1

ETV6 = ETV6 (Homo sapiens, UniProt P41212 1-452); settings: protein: recombinant; tags: N-terminal GST; dsDNA, one strand shown
Chain of ETV6 (P41212 whole entry): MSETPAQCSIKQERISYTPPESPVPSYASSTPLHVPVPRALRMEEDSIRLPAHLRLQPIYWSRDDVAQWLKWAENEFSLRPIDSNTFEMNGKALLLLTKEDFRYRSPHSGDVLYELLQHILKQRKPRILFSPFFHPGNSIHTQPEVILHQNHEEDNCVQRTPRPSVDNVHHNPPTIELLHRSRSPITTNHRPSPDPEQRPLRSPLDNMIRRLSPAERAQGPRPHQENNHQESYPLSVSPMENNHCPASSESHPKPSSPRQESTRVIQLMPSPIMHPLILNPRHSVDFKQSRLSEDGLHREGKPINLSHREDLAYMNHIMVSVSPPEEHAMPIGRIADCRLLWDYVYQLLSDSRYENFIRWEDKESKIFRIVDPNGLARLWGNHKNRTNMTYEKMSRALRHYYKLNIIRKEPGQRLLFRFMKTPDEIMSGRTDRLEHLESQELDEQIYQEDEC
In short: as §1

## GGAATG
HSF1
  binding signal: 1.25 fold enrichment (6-mer frequency, TF over GST control)

## ACAGAA
HSF1
  binding signal: 1.27 fold enrichment (6-mer frequency, TF over GST control)

## CCGGTG
FLI1
  binding signal: 1.04 fold enrichment (6-mer frequency, TF over GST control)
ELK1
  binding signal: 1.09 fold enrichment (6-mer frequency, TF over GST control)
GABPA
  binding signal: 1.08 fold enrichment (6-mer frequency, TF over GST control)
ERG
  binding signal: 1.19 fold enrichment (6-mer frequency, TF over GST control)
ELK3
  binding signal: 1.08 fold enrichment (6-mer frequency, TF over GST control)
FEV
  binding signal: 1.35 fold enrichment (6-mer frequency, TF over GST control)
ETV3L
  binding signal: 1.01 fold enrichment (6-mer frequency, TF over GST control)
ETS2
  binding signal: 1.02 fold enrichment (6-mer frequency, TF over GST control)
SPDEF
  binding signal: 1.13 fold enrichment (6-mer frequency, TF over GST control)
ETV7
  binding signal: 1.04 fold enrichment (6-mer frequency, TF over GST control)
ETV3
  binding signal: 1.08 fold enrichment (6-mer frequency, TF over GST control)
ETV6
  binding signal: 1.02 fold enrichment (6-mer frequency, TF over GST control)

## AGAAGG
HSF1
  binding signal: 1.28 fold enrichment (6-mer frequency, TF over GST control)
